Results filed as inconclusive are left out. Where a call stands in place of a potency, no number is given. The source made the active and inactive calls. Calls follow the shape of the dose curve; as a rule, active = well fitted curve in the direction sought with a large enough effect; inconclusive = small, poorly fitted or top-dose-only effect, or another doubt; inactive = no such curve, though single readings can be large or run the other way.

The nature of this assay: qHTS for Inhibitors of Bloom's syndrome helicase (BLM): Thiazole Orange DNA Binding Counterscreen for SAR. To be noted: fluorescence; Potency: Thiazole orange DNA displacement; series mostly up to 57.1 µM. The source says: Human RecQ DNA helicases participate in maintenance of genome stability and DNA repair. While other types of helicases have been explored as targets for drug development, members of the RecQ family have remained less well characterized. Mutations of the Bloom helicase gene have been associated with the rare human genetic disease called Bloom syndrome. […] Moreover, identified inhibitors can be used in cells and animal models to examine the consequences of inhibition on the survival of cancer cells where it has been shown that BLM plays an important role.
A fluorescence-based, biochemical assay in 1536 well format was developed to evaluate inhibition of BLM DNA unwinding activity. This assay was used to screen the MLPCN library. The resulting compounds were subjected to orthogonal and secondary biochemical assays to triage the initial hits, to classify compounds based on mode of action and to derive structure activity relationships (SARs) of candidate effectors. The Thiazole Orange (ThO) DNA binding (TO-binding) is used to eliminate inhibitors that operate via nonspecific DNA binding. This displacement assay is miniaturized for a 1536-well format and utilizes a ThO dye bound to unlabeled DNA. Inactivation or no significant activity is the desired outcome for this assay.
NIH Chemical Genomics Center [NCGC]
NIH Molecular Libraries Probe Centers Network [MLPCN]
Assay Submitter (PI): Opher Gileadi, Structural Genomics Consortium, University of Oxford, UK
Compounds were added to a 4 uL mixture of 50 nM DNA and 100 nM ThO via pintool transfer. The fluorescence signal (excitation 480 nm, emission 530 nm) was measured after 15 min incubation at room temperature using the ViewLux CCD imager.
A general note: Quantitative high-throughput screening tests each substance at several concentrations.
For `O=C(Nc1ccc(Cl)c(Cl)c1)Nc1nnc(-c2ccncc2)o1`, the Potency entry is “inactive”.

Consider `Cc1cc(NC(=O)Nc2nnc(-c3cccnc3)s2)ccc1F`, for which the Potency result was “inactive”.

As for `COc1ccccc1CNC(=O)Nc1nnc(-c2ccncc2)s1`, the Potency entry is “inactive”.

With `O=C(Nc1ccc(-n2cncn2)c(C(F)(F)F)c1)Nc1nnc(-c2ccncc2)s1`, the Potency entry is “inactive”.

As for `O=C(Nc1ccc(F)c(C(F)(F)F)c1)Nc1cccc(-c2ccncc2)n1`, the Potency result is “inactive”.

Regarding `O=S(=O)(Cc1ccc(Cl)c(Cl)c1)Nc1nnc(-c2ccncc2)s1`, the Potency entry was “inactive”.

On to `O=C(NCc1ccccc1)Nc1nnc(-c2ccncc2)s1`, for which the Potency entry is “inactive”.

As to `Cc1ccccc1-c1nnc(NC(=O)Nc2ccc3ccccc3c2)s1`, the Potency result was “inactive”.

With `O=C(Nc1ccc(Br)cc1)Nc1nnc(-c2ccncc2)s1`, the Potency result was “inactive”.

On to `O=C(Nc1ccc(Cl)c(Cl)c1)Nc1ccnc(-c2ccncc2)n1`, for which the Potency entry is “inactive”.

For `N#Cc1cc(NC(=O)Nc2nnc(-c3ccncc3)s2)ccc1F`, the Potency result is “inactive”.

On to `O=C(Nc1ccc(Cl)c([N+](=O)[O-])c1)Nc1nnc(-c2ccncc2)s1`, for which the Potency is 513 nM (active).

Turning to `N/C(=N\c1nnc(-c2ccncc2)s1)Nc1ccc(Cl)c(Cl)c1`, the Potency entry was “inactive”.

For the molecule `O=C(Nc1nnc(-c2ccncc2)s1)Nc1ccc(Cl)cc1F`, the Potency entry is “inactive”.

`Cc1cc(NC(=O)Nc2nnc(-c3ccncc3)s2)ccc1C#N`: the Potency result was “inactive”.

For `c1ccc2[nH]c(Nc3nnc(-c4ccncc4)s3)nc2c1`, the Potency entry was “inactive”.

Regarding `O=C(Nc1ccc(Cl)c(Cl)c1)Nc1cccc(-c2ccncc2)n1`, the Potency entry was “inactive”.

Turning to `O=C(Nc1ccc(Cl)cc1)Nc1nnc(-c2ccncc2)s1`, the Potency result was “inactive”.

For `O=C(NCc1ccc(Cl)c(Cl)c1)Nc1nnc(-c2ccncc2)s1`, the Potency entry was “inactive”.

With `O=c1c(Nc2ccc(Cl)c(Cl)c2)c(Nc2nnc(-c3ccncc3)s2)c1=O`, the Potency is 4570 nM (active).

With `Cc1cc(NC(=O)Nc2nnc(C3CCCCC3)s2)ccc1F`, the Potency result is “inactive”.

On to `N#Cc1cc(NC(=O)Nc2nnc(-c3ccncc3)s2)ccc1Br`, for which the Potency entry was “inactive”.

Consider `O=C(Nc1ccc(Cl)c(Cl)c1)N1CCN(c2ccncc2)CC1`, for which the Potency result is “inactive”.

As to `O=C(Nc1ccc(-c2nc3ccccc3[nH]2)cc1)Nc1ccc2occc2c1`, the Potency result is “inactive”.

`O=C(Nc1ccc(-n2cncn2)c(F)c1)Nc1nnc(-c2ccncc2)s1`: the Potency entry was “inactive”.

Regarding `O=C(Nc1ccc2ccccc2c1)Nc1nnc(-c2ccc(Cl)cc2Cl)s1`, the Potency entry was “inactive”.

In the case of `Cc1cc(NC(=O)Nc2cccc(-c3ccncc3)n2)ccc1F`, the Potency result was “inactive”.

As for `O=C(Nc1nnc(-c2ccncc2)s1)Nc1ccc(Cl)cc1Cl`, the Potency result is “inactive”.

As for `O=C(Nc1ccc(F)c(C(F)(F)F)c1)Nc1nnc(-c2ccncc2)s1`, the Potency entry is “inactive”.

On to `O=C(Nc1ccc2ccccc2c1)Nc1nnc(-c2ccncc2)o1`, for which the Potency entry is “inactive”.

As to `O=C(Nc1ccc(Cl)c(C(F)(F)F)c1)Nc1cccc(-c2ccncc2)n1`, the Potency result was “inactive”.

`O=C(Nc1ccc2ccccc2c1)Nc1nnc(-c2ccc(F)cc2)s1`: the Potency result is “inactive”.

On to `CN1CCN(c2nnc(NC(=O)Nc3ccc(Cl)c(Cl)c3)s2)CC1`, for which the Potency result is “inactive”.

For `N#Cc1cc(NC(=O)Nc2nnc(-c3ccncc3)s2)ccc1Cl`, the Potency result was “inactive”.

In the case of `O=C(Nc1ccc(Cl)nc1)Nc1nnc(-c2ccncc2)s1`, the Potency entry is “inactive”.

Regarding `Cc1cc(NC(=O)Nc2nnc(-c3cccnc3)s2)ccc1Cl`, the Potency result was “inactive”.

Consider `O=C(Nc1ccc2ccccc2c1)Nc1nnc(-c2ccccn2)s1`, for which the Potency result was “inactive”.

For `O=C(Nc1ccc2sccc2c1)Nc1nnc(-c2cccnc2)s1`, the Potency entry is “inactive”.

Consider `N/C(=N\c1nnc(-c2ccncc2)s1)Nc1ccc(F)c(C(F)(F)F)c1`, for which the Potency entry is “inactive”.

Regarding `O=C(Nc1ccc(-n2ccnc2)c(F)c1)Nc1nnc(-c2ccncc2)s1`, the Potency result was “inactive”.

These data come from PubChem BioAssay AID720550 (National Center for Advancing Translational Sciences (NCATS), 2013).
